{"source": "PubChem BioAssay (Tox21)", "note": "A number with no mark means an inactive call. Active and inactive are the calls of the source. Calls come from the whole dose curve; as a rule, active = well fitted curve in the direction sought with a large enough effect in the repeat runs; inconclusive = weak or mixed curves; inactive = flat fitted curve, though single readings scatter. % is set by controls: 0 for no effect and ±100 for the full control effect."}
{"assay": "qHTS assay to test for compound auto fluorescence at 590 nm (red) in HepG2 cell free culture (AID 720684)", "settings": "cell-free medium autofluorescence, red 540/590 nm; series mostly up to 91.3 µM; fluorescence, % of Rose Bengal: at the top concentration", "from_the_text": "U.S. Tox21 Program National Center for Advancing Translational Sciences [NCATS] NIH Chemical Genomics Center [NCGC] U.S. Environmental Protection Agency [EPA] National Institutes of Environmental Health Sciences [NIEHS] National Toxicology Program [NTP] U.S. Food and Drug Administration [FDA] Tox21 Assay Overview: Compound auto fluorescence often interferes with screening of the compound library against various biological targets and signaling pathways. Some of these compounds may have fluorophoric properties. Such properties may interfere with the assay outputs resulting in false positives and/or negatives. To decrease such complications and ensure the compound activities are relevant in terms of biological response, the Tox21 10K compound library was screened for auto fluorescence. From the fluorophores used as reporter signals in our screening assays, the auto fluorescence equivalencies of compounds against three fluorophores have been evaluated: Triamterene, Fluorescein and Rose Bengal sodium for blue, green and red fluorescence, respectively. The fluorescence intensities were measured using Excitation/Emission wavelengths at 405/460nm, 485/535nm and 540/590nm for blue, green and red labels, respectively. This assay includes the red fluorescence data.\nTox21 Assay Protocol Summary: 5 uL of culture medium (MEM containing 10% FBS) per well was dispensed into black wall/clear bottom 1536-well plates using a Multidrop Combi Dispenser (ThermoFisher Scientific, Waltham, MA). After 23 nL compound or DMSO vehicle was transferred into assay plate by a pintool work station (Kalypsys, San Diego, CA), fluorescence intensities in the assay plates were measured by an Envision (PerkinElmer, Shelton, CT) plate reader using three labels for measuring blue, green and red fluorescence at […] 460, 535 and 590nm respectively."}
{"smiles": "C/C(=C\\c1ccccc1)[N+](=O)[O-]", "fluorescence, % of Rose Bengal": "0.0286%"}
{"smiles": "NCC(CC(=O)O)c1ccc(Cl)cc1", "note": "(stereo not given)", "fluorescence, % of Rose Bengal": "-0.157% [at 46 µM]"}
{"smiles": "CN1C(=O)C(O)N=C(c2ccccc2)c2cc(Cl)ccc21", "note": "(stereo not given)", "outcome": "inactive"}
{"smiles": "COC(=O)C(Br)CBr", "note": "(stereo not given)", "fluorescence, % of Rose Bengal": "-0.111%"}
{"smiles": "CCCCN(N=O)C(=N)N[N+](=O)[O-]", "fluorescence, % of Rose Bengal": "-0.164% [at 95.7 µM]"}
{"smiles": "O=C(O)CC(Cl)C(=O)O", "note": "(stereo not given)", "fluorescence, % of Rose Bengal": "0.0648%"}
{"smiles": "O=[N+]([O-])c1ccc(F)c([N+](=O)[O-])c1", "outcome": "inactive"}
{"smiles": "C=COC(C)=O", "fluorescence, % of Rose Bengal": "-0.0308% [at 95.7 µM]"}
{"smiles": "C=CC(=O)OC", "fluorescence, % of Rose Bengal": "0.0022%"}
{"smiles": "ClP(Cl)(Cl)(Cl)Cl", "fluorescence, % of Rose Bengal": "-0.0609%"}
{"smiles": "COCCOCCO", "fluorescence, % of Rose Bengal": "0.445%"}
{"smiles": "CC1(C)[C@H](C=C(Cl)Cl)[C@@H]1C(=O)O[C@@H](C#N)c1cccc(Oc2ccccc2)c1", "fluorescence, % of Rose Bengal": "0.426%"}
{"smiles": "CCOC(=O)[C@]1(c2ccccc2)Oc2ccccc2[C@@H]1N", "fluorescence, % of Rose Bengal": "-0.0051%"}
{"smiles": "Nc1nc(N)nc(N)n1", "fluorescence, % of Rose Bengal": "0.0158%"}
{"smiles": "C[C@@H]1CC[C@H]2[C@@H](C)C(=O)O[C@@H]3O[C@@]4(C)CC[C@@H]1[C@]32OO4", "fluorescence, % of Rose Bengal": "-0.134% [at 46 µM]"}
{"smiles": "COC1=CC(=O)O[C@@H](CCc2ccccc2)C1", "fluorescence, % of Rose Bengal": "0.0639% [at 95.7 µM]"}
{"smiles": "CC1C(=O)C[C@]2(C(C)C)C[C@H]12", "note": "(stereo not given in full)", "fluorescence, % of Rose Bengal": "0.015%"}
{"smiles": "CC(Cl)C(C)Cl", "note": "(stereo not given)", "fluorescence, % of Rose Bengal": "0.0534%"}
{"smiles": "[CH3][Sn]([CH3])([Cl])[Cl]", "outcome": "inactive"}
{"smiles": "Cc1ccccc1C(=O)Nc1cccc(OC(C)C)c1", "fluorescence, % of Rose Bengal": "0.0157%"}
{"smiles": "CCCCCCC#N", "fluorescence, % of Rose Bengal": "0.32%"}
{"smiles": "CC1CC(CC2CCC(N)C(C)C2)CCC1N", "note": "(stereo not given)", "fluorescence, % of Rose Bengal": "-0.067% [at 95.7 µM]"}
{"smiles": "NNC(=O)c1cccnc1", "fluorescence, % of Rose Bengal": "0.0735%"}
{"smiles": "CO/C=C(/C(=O)OC)c1ccccc1COc1cccc(C(F)(F)F)n1", "fluorescence, % of Rose Bengal": "0.102%"}
{"smiles": "O=C(N[C@H](c1ccccc1)[C@@H]1CN2CCC1CC2)c1c(Cl)ccc(C(F)(F)F)c1Cl", "fluorescence, % of Rose Bengal": "0.0538% [at 95.7 µM]"}
{"smiles": "Oc1ccc(Cl)c(Cl)c1Cl", "fluorescence, % of Rose Bengal": "0.0442% [at 95.7 µM]"}
{"smiles": "BrCCCCBr", "fluorescence, % of Rose Bengal": "-0.101%"}
{"smiles": "O=C1C(Cl)C(CCl)CN1c1cccc(C(F)(F)F)c1", "note": "(stereo not given)", "fluorescence, % of Rose Bengal": "-0.0343%"}
{"smiles": "COC(=O)C(C)N(C(=O)Cc1ccccc1)c1c(C)cccc1C", "note": "(stereo not given)", "fluorescence, % of Rose Bengal": "0.0187%"}
{"smiles": "C[C@H]1CNCCc2ccc(Cl)cc21", "fluorescence, % of Rose Bengal": "-0.251% [at 46 µM]"}
{"smiles": "C=C(C#N)CCC#N", "fluorescence, % of Rose Bengal": "0.0868%"}
{"smiles": "CN1C(=O)NC(=O)C(C)(C2=CCCCC2)C1=O", "note": "(stereo not given)", "outcome": "inactive"}
{"smiles": "Clc1ccc(C2(Cn3cncn3)CC(Br)CO2)c(Cl)c1", "note": "(stereo not given)", "fluorescence, % of Rose Bengal": "0.0316%"}
{"smiles": "CCOP(=O)(OCC)O/C(=C/Cl)c1ccc(Cl)cc1Cl", "outcome": "inactive"}
{"smiles": "O=C(NC(=O)c1c(F)cccc1F)Nc1ccc(OC(F)(F)C(F)OC(F)(F)F)c(Cl)c1", "note": "(stereo not given)", "fluorescence, % of Rose Bengal": "0.096% [at 46 µM]"}
{"smiles": "CC(=O)CCC(C)=O", "fluorescence, % of Rose Bengal": "-0.0616% [at 95.7 µM]"}
{"smiles": "O=[N+]([O-])c1cc(C(F)(F)F)cc([N+](=O)[O-])c1Cl", "fluorescence, % of Rose Bengal": "0.0733%"}
{"smiles": "O=C(Nc1ccccc1)Nc1ccnc(Cl)c1", "fluorescence, % of Rose Bengal": "-0.0024%"}
{"smiles": "CC1(C)CCC(Cc2ccc(Cl)cc2)C1(O)Cn1cncn1", "note": "(stereo not given)", "fluorescence, % of Rose Bengal": "-0.221%"}
{"smiles": "N#Cc1cc(I)c(O)c(I)c1", "fluorescence, % of Rose Bengal": "-0.073%"}
